# Assays:
# Assay in all cases: DAPPL (digital affinity profiling via proximity ligation, sequencing); 10 mM Tris-HCl pH 7.5, 50 mM NaCl, 1 mM DTT, 4% glycerol, room temperature, 30 min; GST-TFs on glutathione beads, 16-mer random dsDNA library, 0.1% formaldehyde crosslink after washing; high values mean tight binding
# FLI1 = target: T1, FLI1 (Homo sapiens, UniProt Q01543 1-452); details: protein: recombinant; tags: N-terminal GST; dsDNA, one strand shown
# T1 sequence: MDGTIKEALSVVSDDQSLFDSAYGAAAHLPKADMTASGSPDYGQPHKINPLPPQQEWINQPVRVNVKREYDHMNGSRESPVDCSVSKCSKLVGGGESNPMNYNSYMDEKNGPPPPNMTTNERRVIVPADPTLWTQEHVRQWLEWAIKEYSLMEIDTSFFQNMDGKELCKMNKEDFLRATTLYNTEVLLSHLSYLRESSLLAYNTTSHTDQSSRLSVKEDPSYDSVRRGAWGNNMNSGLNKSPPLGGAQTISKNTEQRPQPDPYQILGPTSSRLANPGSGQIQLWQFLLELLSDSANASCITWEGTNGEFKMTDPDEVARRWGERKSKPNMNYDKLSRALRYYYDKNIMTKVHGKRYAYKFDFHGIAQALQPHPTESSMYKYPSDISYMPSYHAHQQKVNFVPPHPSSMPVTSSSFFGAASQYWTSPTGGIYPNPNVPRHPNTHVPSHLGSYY
# Procedure, shortened: (§1)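 Binding signal is defined as a hexamer's read frequency for one factor over its frequency for the tag-only sample. To obtain reads, GST-fused human transcription factors were expressed in yeast, captured on glutathione beads, barcoded with DNA and pooled with that sample. Pools met 200 nmole of a 16-mer random double-stranded DNA library in Tris/NaCl/DTT/glycerol buffer for 30 min at room temperature before washing, 0.1% formaldehyde crosslinking, proximity ligation (BsaI/T4 ligase, 1 h, 37 °C), PCR and Illumina NextSeq500 sequencing.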
# ELK1 = target: T2, ELK1 (Homo sapiens, UniProt P19419 1-428); details: protein: recombinant; tags: N-terminal GST; dsDNA, one strand shown
# T2 sequence: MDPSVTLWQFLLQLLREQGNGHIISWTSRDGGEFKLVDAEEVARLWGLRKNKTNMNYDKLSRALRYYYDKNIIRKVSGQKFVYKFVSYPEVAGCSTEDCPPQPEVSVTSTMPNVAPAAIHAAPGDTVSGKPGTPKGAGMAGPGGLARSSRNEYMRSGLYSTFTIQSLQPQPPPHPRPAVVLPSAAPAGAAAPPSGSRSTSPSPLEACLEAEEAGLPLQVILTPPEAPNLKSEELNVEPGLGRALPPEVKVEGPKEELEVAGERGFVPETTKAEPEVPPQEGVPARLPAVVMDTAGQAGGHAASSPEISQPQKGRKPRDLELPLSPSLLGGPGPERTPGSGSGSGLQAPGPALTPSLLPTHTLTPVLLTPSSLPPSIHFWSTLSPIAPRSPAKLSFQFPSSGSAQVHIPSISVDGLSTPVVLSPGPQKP
# Procedure, shortened: as §1
# GABPA = target: T3, GABPA (Homo sapiens, UniProt Q06546 1-454); details: protein: recombinant; tags: N-terminal GST; dsDNA, one strand shown
# T3 sequence: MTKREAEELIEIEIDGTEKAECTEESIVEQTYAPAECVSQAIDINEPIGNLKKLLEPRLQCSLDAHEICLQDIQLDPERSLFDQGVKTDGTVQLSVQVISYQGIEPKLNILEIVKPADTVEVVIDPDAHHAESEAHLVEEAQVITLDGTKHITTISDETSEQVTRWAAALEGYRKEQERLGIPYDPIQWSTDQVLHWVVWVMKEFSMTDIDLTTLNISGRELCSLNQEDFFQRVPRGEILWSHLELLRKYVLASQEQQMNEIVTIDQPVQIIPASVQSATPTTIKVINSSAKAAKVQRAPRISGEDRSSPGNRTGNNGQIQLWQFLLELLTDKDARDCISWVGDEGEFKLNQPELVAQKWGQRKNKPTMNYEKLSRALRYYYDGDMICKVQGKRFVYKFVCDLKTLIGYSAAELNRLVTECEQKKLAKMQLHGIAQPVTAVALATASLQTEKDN
# Procedure, shortened: as §1
# ERG = target: T4, ERG (Homo sapiens, UniProt P11308 1-479); details: protein: recombinant; tags: N-terminal GST; dsDNA, one strand shown
# T4 sequence: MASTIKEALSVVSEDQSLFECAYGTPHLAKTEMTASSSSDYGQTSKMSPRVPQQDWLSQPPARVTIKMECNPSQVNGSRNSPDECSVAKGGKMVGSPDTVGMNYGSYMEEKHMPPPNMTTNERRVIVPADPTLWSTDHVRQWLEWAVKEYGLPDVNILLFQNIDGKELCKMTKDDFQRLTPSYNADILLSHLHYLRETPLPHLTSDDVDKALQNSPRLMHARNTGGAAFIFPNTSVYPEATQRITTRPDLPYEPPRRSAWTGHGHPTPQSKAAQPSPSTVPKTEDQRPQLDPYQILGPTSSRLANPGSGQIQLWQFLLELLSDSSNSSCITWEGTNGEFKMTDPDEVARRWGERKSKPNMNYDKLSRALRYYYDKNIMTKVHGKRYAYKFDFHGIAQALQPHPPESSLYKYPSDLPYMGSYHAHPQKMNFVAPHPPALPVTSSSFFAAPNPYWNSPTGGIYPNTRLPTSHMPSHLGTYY
# Procedure, shortened: as §1
# ELF1 = ELF1 (Homo sapiens, UniProt P32519 1-619); details: protein: recombinant; tags: N-terminal GST; dsDNA, one strand shown
# Sequence of ELF1 (P32519 whole entry): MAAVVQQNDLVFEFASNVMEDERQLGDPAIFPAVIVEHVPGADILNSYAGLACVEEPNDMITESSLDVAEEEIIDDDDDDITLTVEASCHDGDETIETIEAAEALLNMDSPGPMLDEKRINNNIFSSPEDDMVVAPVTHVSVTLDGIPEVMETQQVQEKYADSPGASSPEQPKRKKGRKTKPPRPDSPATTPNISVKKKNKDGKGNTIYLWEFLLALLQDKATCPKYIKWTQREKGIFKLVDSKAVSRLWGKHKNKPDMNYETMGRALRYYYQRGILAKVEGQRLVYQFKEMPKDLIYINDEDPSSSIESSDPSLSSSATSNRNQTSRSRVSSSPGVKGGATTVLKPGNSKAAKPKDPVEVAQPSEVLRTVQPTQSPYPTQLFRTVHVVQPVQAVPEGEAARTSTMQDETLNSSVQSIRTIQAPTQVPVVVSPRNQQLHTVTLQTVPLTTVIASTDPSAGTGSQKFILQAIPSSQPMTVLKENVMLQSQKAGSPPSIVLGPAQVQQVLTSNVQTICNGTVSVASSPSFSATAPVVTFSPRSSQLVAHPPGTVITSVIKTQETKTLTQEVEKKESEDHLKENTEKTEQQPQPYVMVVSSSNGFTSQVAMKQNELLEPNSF
# Procedure, shortened: as §1
# EHF = target: T5, EHF (Homo sapiens, UniProt Q9NZC4 1-300); details: protein: recombinant; tags: N-terminal GST; dsDNA, one strand shown
# T5 sequence: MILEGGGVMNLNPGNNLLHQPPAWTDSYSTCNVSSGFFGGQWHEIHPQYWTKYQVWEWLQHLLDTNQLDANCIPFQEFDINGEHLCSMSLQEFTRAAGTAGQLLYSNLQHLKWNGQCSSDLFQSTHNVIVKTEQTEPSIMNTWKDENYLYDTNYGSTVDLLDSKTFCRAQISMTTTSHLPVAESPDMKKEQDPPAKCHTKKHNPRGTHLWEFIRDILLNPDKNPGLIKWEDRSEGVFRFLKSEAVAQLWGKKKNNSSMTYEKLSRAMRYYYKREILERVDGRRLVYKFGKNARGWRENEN
# Procedure, shortened: as §1
# SPI1 = SPI1 (Homo sapiens, UniProt P17947 1-270); details: protein: recombinant; tags: N-terminal GST; dsDNA, one strand shown
# Procedure, shortened: as §1
# SPIB = SPIB (Homo sapiens, UniProt Q01892 1-262); details: protein: recombinant; tags: N-terminal GST; dsDNA, one strand shown
# Sequence of SPIB (Q01892 whole entry): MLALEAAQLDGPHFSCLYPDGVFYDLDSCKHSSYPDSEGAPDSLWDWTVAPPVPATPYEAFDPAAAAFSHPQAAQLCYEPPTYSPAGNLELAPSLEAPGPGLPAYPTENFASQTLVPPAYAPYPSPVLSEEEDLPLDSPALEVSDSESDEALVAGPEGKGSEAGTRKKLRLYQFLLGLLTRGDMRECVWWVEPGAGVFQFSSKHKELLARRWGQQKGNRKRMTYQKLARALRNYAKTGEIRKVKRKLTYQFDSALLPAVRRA
# Procedure, shortened: as §1
# ELK3 = target: T6, ELK3 (Homo sapiens, UniProt P41970 1-407); details: protein: recombinant; tags: N-terminal GST; dsDNA, one strand shown
# T6 sequence: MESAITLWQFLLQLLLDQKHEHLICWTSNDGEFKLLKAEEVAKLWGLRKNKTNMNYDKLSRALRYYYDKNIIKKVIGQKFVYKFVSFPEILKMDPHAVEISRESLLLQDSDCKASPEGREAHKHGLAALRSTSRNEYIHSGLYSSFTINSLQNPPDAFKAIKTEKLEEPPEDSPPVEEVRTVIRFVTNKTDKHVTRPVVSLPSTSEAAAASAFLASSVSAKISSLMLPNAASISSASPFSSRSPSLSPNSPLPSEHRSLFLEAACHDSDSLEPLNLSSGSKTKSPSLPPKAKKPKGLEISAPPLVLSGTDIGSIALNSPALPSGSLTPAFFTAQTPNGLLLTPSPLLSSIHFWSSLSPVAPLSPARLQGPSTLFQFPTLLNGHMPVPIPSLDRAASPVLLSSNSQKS
# Procedure, shortened: as §1
# FEV = target: T7, FEV (Homo sapiens, UniProt Q99581 1-238); details: protein: recombinant; tags: N-terminal GST; dsDNA, one strand shown
# T7 sequence: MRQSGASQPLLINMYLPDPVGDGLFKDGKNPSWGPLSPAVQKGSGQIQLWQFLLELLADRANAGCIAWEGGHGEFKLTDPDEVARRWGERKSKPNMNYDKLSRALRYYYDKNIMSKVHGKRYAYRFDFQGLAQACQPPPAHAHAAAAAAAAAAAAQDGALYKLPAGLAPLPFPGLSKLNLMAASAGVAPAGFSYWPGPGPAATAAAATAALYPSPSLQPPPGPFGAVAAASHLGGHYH
# Procedure, shortened: as §1
# ETV5 = ETV5 (Homo sapiens, UniProt P41161 1-510); details: protein: recombinant; tags: N-terminal GST; dsDNA, one strand shown
# Sequence of ETV5 (P41161 whole entry): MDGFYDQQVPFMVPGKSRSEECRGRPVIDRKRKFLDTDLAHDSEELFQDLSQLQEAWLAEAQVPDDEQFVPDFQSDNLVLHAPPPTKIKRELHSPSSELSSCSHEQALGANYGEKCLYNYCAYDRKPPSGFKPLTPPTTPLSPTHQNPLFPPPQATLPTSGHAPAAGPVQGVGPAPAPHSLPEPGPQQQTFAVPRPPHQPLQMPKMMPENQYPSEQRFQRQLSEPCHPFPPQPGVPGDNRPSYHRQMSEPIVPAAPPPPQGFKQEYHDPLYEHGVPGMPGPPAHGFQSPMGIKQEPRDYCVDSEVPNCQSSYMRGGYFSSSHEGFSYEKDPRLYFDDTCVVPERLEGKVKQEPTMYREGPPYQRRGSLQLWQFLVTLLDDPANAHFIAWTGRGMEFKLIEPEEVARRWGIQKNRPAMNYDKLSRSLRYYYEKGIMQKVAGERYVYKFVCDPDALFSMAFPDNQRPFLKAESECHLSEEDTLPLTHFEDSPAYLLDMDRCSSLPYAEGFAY
# Procedure, shortened: as §1
# HSF1 = HSF1 (Homo sapiens, UniProt Q00613 1-529); details: protein: recombinant; tags: N-terminal GST; chain copies: 3; dsDNA, one strand shown
# Sequence of HSF1 (Q00613 whole entry): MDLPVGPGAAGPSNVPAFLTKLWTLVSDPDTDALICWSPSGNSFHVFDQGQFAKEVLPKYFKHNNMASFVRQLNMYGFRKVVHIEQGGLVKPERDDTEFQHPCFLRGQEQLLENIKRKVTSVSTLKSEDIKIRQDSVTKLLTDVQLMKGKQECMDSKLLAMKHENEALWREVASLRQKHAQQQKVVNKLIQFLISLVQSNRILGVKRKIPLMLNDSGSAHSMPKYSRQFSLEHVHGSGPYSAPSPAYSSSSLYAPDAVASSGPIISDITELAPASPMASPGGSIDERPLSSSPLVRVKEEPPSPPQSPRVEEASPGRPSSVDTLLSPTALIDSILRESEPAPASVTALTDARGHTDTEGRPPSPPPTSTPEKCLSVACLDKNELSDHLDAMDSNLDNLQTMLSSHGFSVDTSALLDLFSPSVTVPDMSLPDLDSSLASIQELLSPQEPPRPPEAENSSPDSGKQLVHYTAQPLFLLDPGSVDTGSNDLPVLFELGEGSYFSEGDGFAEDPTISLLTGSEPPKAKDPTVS
# Procedure, shortened: as §1
# SPIC = target: T8, SPIC (Homo sapiens, UniProt Q8N5J4 1-248); details: protein: recombinant; tags: N-terminal GST; dsDNA, one strand shown
# T8 sequence: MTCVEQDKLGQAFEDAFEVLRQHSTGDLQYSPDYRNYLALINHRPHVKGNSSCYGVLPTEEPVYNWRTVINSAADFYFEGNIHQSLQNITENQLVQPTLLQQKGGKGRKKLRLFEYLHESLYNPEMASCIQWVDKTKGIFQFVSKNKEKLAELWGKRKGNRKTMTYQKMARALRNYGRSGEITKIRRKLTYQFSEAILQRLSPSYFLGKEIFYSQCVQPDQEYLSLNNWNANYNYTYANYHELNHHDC
# Procedure, shortened: as §1
# ELF4 = ELF4 (Homo sapiens, UniProt Q99607 1-663); details: protein: recombinant; tags: N-terminal GST; dsDNA, one strand shown
# Sequence of ELF4 (Q99607 whole entry): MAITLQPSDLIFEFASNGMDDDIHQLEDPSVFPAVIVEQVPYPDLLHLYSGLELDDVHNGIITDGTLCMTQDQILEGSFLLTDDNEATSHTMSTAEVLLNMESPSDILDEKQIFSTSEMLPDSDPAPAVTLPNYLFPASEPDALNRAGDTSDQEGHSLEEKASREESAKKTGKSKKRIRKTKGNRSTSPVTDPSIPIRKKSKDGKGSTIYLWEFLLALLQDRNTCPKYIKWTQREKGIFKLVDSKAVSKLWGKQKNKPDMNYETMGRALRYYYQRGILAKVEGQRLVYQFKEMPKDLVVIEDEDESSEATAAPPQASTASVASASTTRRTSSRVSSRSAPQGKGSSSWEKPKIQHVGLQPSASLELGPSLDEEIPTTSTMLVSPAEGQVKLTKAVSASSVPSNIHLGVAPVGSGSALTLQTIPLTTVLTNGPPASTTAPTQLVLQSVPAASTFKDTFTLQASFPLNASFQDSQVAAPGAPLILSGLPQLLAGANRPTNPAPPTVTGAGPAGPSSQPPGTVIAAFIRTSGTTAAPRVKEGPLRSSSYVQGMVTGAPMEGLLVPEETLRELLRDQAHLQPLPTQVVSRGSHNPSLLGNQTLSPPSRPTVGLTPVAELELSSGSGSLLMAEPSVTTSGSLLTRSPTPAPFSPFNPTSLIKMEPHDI
# Procedure, shortened: as §1
# ELK4 = target: T9, ELK4 (Homo sapiens, UniProt P28324-2 1-405); details: protein: recombinant; tags: N-terminal GST; dsDNA, one strand shown
# T9 sequence: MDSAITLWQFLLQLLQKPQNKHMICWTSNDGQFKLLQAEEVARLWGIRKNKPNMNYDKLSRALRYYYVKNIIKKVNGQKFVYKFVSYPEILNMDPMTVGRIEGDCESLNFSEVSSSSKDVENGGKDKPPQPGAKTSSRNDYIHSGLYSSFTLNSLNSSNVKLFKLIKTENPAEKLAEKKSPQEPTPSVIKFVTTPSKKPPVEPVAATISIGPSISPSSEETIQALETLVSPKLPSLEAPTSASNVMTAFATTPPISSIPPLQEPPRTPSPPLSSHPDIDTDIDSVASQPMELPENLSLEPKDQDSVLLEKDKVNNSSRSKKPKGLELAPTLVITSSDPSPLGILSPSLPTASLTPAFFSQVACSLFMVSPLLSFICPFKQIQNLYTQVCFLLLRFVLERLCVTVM
# Procedure, shortened: as §1
# ETV2 = target: T10, ETV2 (Homo sapiens, UniProt O00321 1-342); details: protein: recombinant; tags: N-terminal GST; dsDNA, one strand shown
# T10 sequence: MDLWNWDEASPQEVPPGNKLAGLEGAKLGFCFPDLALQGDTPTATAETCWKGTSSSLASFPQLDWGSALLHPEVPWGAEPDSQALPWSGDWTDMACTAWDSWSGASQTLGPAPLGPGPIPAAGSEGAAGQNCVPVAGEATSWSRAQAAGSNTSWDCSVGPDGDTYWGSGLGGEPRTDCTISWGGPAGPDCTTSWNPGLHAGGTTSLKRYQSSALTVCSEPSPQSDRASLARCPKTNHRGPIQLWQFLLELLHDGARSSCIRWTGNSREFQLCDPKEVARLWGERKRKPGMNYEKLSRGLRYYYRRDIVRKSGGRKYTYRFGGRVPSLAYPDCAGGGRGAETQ
# Procedure, shortened: as §1
# ELF3 = target: T11, ELF3 (Homo sapiens, UniProt P78545 1-371); details: protein: recombinant; tags: N-terminal GST; dsDNA, one strand shown
# T11 sequence: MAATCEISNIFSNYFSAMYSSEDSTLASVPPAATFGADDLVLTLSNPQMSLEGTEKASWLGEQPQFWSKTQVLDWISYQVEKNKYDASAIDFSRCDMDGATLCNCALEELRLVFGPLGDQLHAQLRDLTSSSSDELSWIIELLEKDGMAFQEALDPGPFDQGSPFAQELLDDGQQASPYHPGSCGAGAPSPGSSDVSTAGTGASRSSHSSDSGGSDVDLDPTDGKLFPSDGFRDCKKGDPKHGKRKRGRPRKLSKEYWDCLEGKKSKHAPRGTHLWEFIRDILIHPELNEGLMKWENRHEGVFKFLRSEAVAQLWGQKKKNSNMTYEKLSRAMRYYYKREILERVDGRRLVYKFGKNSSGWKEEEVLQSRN
# Procedure, shortened: as §1
# CRX = CRX (Homo sapiens, UniProt O43186 1-299); details: protein: recombinant; tags: N-terminal GST; dsDNA, one strand shown
# Sequence of CRX (O43186 whole entry): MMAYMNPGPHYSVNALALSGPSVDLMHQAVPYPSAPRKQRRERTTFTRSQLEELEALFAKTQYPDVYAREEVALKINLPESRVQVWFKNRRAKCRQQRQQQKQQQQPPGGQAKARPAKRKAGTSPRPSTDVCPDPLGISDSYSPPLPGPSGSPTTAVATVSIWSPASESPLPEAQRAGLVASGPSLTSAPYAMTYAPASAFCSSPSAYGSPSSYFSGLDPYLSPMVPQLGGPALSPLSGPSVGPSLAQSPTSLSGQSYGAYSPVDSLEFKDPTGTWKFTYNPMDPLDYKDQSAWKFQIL
# Procedure, shortened: as §1
# ETV1 = ETV1 (Homo sapiens, UniProt P50549 1-477); details: protein: recombinant; tags: N-terminal GST; dsDNA, one strand shown
# Sequence of ETV1 (P50549 whole entry): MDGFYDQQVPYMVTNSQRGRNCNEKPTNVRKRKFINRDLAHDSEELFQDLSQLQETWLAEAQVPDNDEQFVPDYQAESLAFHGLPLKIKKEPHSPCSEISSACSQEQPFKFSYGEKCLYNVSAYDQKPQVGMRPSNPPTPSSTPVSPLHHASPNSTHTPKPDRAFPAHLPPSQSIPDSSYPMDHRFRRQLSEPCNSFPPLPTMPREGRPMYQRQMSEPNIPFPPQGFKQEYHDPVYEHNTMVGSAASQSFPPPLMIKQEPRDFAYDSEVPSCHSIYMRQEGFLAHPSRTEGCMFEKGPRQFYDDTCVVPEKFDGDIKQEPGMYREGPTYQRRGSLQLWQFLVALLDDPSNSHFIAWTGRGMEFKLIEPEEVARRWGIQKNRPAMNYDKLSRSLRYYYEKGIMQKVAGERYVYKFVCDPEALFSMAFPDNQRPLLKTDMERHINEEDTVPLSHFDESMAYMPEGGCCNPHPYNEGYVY
# Procedure, shortened: as §1
sequence,measurement,setting,value
CGCTTC,binding signal,FLI1,"1.94 fold enrichment (6-mer frequency, TF over GST control)"
same,binding signal,ELK1,"2.2 fold enrichment (6-mer frequency, TF over GST control)"
same,binding signal,GABPA,"1.99 fold enrichment (6-mer frequency, TF over GST control)"
same,binding signal,ERG,"2.07 fold enrichment (6-mer frequency, TF over GST control)"
same,binding signal,ELF1,"2.04 fold enrichment (6-mer frequency, TF over GST control)"
same,binding signal,EHF,"2.16 fold enrichment (6-mer frequency, TF over GST control)"
same,binding signal,SPI1,"2 fold enrichment (6-mer frequency, TF over GST control)"
same,binding signal,SPIB,"2.05 fold enrichment (6-mer frequency, TF over GST control)"
same,binding signal,ELK3,"2.29 fold enrichment (6-mer frequency, TF over GST control)"
same,binding signal,FEV,"2.28 fold enrichment (6-mer frequency, TF over GST control)"
same,binding signal,ETV5,"2.34 fold enrichment (6-mer frequency, TF over GST control)"
same,binding signal,HSF1,"1.26 fold enrichment (6-mer frequency, TF over GST control)"
same,binding signal,SPIC,"1.77 fold enrichment (6-mer frequency, TF over GST control)"
same,binding signal,ELF4,"2.02 fold enrichment (6-mer frequency, TF over GST control)"
same,binding signal,ELK4,"1.77 fold enrichment (6-mer frequency, TF over GST control)"
same,binding signal,ETV2,"1.68 fold enrichment (6-mer frequency, TF over GST control)"
same,binding signal,ELF3,"1.93 fold enrichment (6-mer frequency, TF over GST control)"
same,binding signal,CRX,"1.05 fold enrichment (6-mer frequency, TF over GST control)"
same,binding signal,ETV1,"2.03 fold enrichment (6-mer frequency, TF over GST control)"

# — article PMC7862700, “An all-to-all approach to the identification of sequence-specific readers for epigenetic DNA modifications on cytosine”
